Assay results as given in PubChem BioAssay (NCI).
This is part of a sample that, as a whole, favours compounds with a hit. Of some 79,000 tested, about 15% had one in any assay. Unmarked numbers belong to inactive results. Activity calls are given as the source filed them. No stated cut-off is given here; in the data, active means growth inhibition above about 70%; inactive means the rest.

Assays:
[1] = NCI Yeast Anticancer Drug Screen. Data for the rad50 strain (AID 155);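 further: 0% = growth of vehicle-only cultures of the same strain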; details: S. cerevisiae rad50 strain growth inhibition, hits give high values
Method in brief: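 Yeast carrying a defined DNA repair defect were exposed to test compounds, and growth was compared with vehicle-treated controls to give percent inhibition.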

[2] = NCI Yeast Anticancer Drug Screen. Data for the mec2-1 strain (AID 157); details: S. cerevisiae mec2-1 strain, hits give high values
Method in brief: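 Using mec2-1 yeast: add compound, measure growth, express inhibition versus vehicle-treated cultures.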

[3] = NCI Yeast Anticancer Drug Screen. Data for the sgs1 mgt1 strain (AID 161);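 further: 0% = growth of cultures given vehicle only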; details: S. cerevisiae sgs1 mgt1 strain, hits give high values
Method in brief: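 Yeast cells carrying a defined DNA-repair defect were exposed to test compounds. Growth inhibition was measured relative to vehicle-treated controls.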

[4] = NCI Yeast Anticancer Drug Screen. Data for the cln2 rad14 strain (AID 165);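 further: 0% = growth equal to vehicle treated cultures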; details: S. cerevisiae cln2 rad14 strain, hits give high values
Method in brief: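 Yeast strain cln2 rad14, bearing defects in cell cycle control and DNA repair, serves as the test system; values reflect growth inhibition compared with vehicle.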

[5] = NCI Yeast Anticancer Drug Screen. Data for the bub3 strain (AID 167); details: S. cerevisiae bub3 mutant strain, hits give high values
Method in brief: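 Compounds were applied to a genetically altered yeast strain carrying a cell-cycle control defect. Growth inhibition was scored against vehicle-treated controls.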

[6] = NCI Yeast Anticancer Drug Screen. Data for the mlh1 rad18 strain (AID 175); details: S. cerevisiae mlh1 rad18 strain growth inhibition, hits give high values
Method in brief: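 Steps: expose repair-defective yeast to compound; measure growth; express inhibition against vehicle-treated controls.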

[7] = at 5.0 µM (retest, dose inferred, filed as 0.5)
[8] = at 50.0 µM (retest, dose inferred, filed as 5.0)

| SMILES | growth inhibition [1, 7] | growth inhibition [1, 8] | growth inhibition ([1]; at 50.0 µM) | growth inhibition [2, 7] | growth inhibition [2, 8] | growth inhibition ([2]; at 50.0 µM) | growth inhibition [3, 7] | growth inhibition [3, 8] | growth inhibition ([3]; at 50.0 µM) | growth inhibition [4, 7] | growth inhibition [4, 8] | growth inhibition ([4]; at 50.0 µM) | growth inhibition [5, 7] | growth inhibition [5, 8] | growth inhibition ([5]; at 50.0 µM) | growth inhibition [6, 7] | growth inhibition [6, 8] | growth inhibition ([6]; at 50.0 µM) |
| --- | --- | --- | --- | --- | --- | --- | --- | --- | --- | --- | --- | --- | --- | --- | --- | --- | --- | --- |
| COc1ccc(C(c2ccc(OC)c(OC)c2)C(Cl)(Cl)Cl)cc1OC | 3% | 94% (active) | 89.5% (active) | 8% | 96% (active) | 93.4% (active) | 6% | 95% (active) | 94% (active) | 8% | 94% (active) | 86% (active) | 3% | 97% (active) | 88.5% (active) | 6% | 94% (active) | 92.4% (active) |
| CCN(CC)CCC(=O)OC1C(C)=CC(C)C(=O)CC(C(C)CC2CCC(O)C(OC)C2)OC(=O)C2CCCCN2C(=O)C(=O)[C@@]2(O)OC(CCC2C)CC(OC)\C(C)=C/C=C/C=C/C(C)CC(C)C(=O)C1OC (some centres not stated) | 40% | 97% (active) | 90.9% (active) | 26% | 98% (active) | 93% (active) | 96% (active) | 96% (active) | 93.4% (active) | 94% (active) | 95% (active) | 87.7% (active) | 53% | 98% (active) | 92.8% (active) | 97% (active) | 97% (active) | 92.2% (active) |
| CC(=O)OC1COC(n2nnc(C#N)c2C#N)C(OC(C)=O)C1OC(C)=O (configuration not stated) | 4% | 9% | 93.7% (active) | -7% | 2% | 82.4% (active) | 1% | 4% | 94.7% (active) | 3% | 4% | 83% (active) | 1% | 4% | 89.3% (active) | 0% | 27% | 91.8% (active) |
| CC(O[Si](C)(C)C(C)(C)C)C(=O)Sc1ccccn1 (configuration not stated) | -1% | 66% | 95.3% (active) | -9% | 97% (active) | 97.2% (active) | -6% | 54% | 95.5% (active) | -10% | 84% (active) | 85.9% (active) | -6% | 99% (active) | 93.9% (active) | -9% | 48% | 94.7% (active) |
| CCOC(=O)C(=O)CC(=O)C(Br)C(Br)c1ccc(Cl)cc1 (configuration not stated) | 78% (active) | 99% (active) | 99.5% (active) | 85% (active) | 99% (active) | 99.6% (active) | 97% (active) | 99% (active) | 99.4% (active) | 69% | 100% (active) | 99% (active) | 92% (active) | 99% (active) | 99.3% (active) | 90% (active) | 99% (active) | 99.5% (active) |
| O=C1C(Cl)=CC(=NCl)C=C1Cl | 59% | 83% (active) | 89.1% (active) | 53% | 91% (active) | 91% (active) | 27% | 98% (active) | 91.9% (active) | 47% | 100% (active) | 85% (active) | 84% (active) | 95% (active) | 89.8% (active) | 28% | 86% (active) | 89% (active) |
| CC(C)(CN1CCCCC1)C(/C=C/c1ccc(Cl)c(Cl)c1)=N\NC(=O)N/N=C(/C=C/c1ccc(Cl)c(Cl)c1)C(C)(C)CN1CCCCC1 | 42% | 98% (active) | 90.5% (active) | 29% | 99% (active) | 93.3% (active) | 41% | 99% (active) | 92.8% (active) | 31% | 98% (active) | 91.2% (active) | 39% | 67% | 91.8% (active) | 56% | 99% (active) | 90% (active) |
| COc1ccccc1C1C2=C(COC2=O)OC(C)(C)Oc2cc3c(cc21)OCO3 (configuration not stated) | 22% | 96% (active) | 75.8% (active) | -13% | 96% (active) | 85.1% (active) | 16% | 96% (active) | 86.3% (active) | 35% | 95% (active) | 87.3% (active) | -22% | 97% (active) | 89.7% (active) | 15% | 96% (active) | 88% (active) |
| Oc1c2c(c(O)c3ncccc13)C1C=CC2CC1 (configuration not stated) | -5% | 99% (active) | 97.7% (active) | 0% | 99% (active) | 97.1% (active) | -5% | 98% (active) | 99.3% (active) | -25% | 98% (active) | 84.8% (active) | 2% | 99% (active) | 97.7% (active) | -4% | 99% (active) | 98.3% (active) |
| CC(=O)O[C@@H]1CC(C)C2CC2C2=C(C(O)OC2O)[C@@H]1C(C)CCC=C(C)C (some centres not stated) | 19% | 98% (active) | 91.9% (active) | 92% (active) | 99% (active) | 93.7% (active) | 25% | 98% (active) | 93% (active) | 86% (active) | 98% (active) | 90% (active) | 99% (active) | 98% (active) | 92.4% (active) | 78% (active) | 98% (active) | 91.5% (active) |
| O=C(NC1CCN(Cc2ccccc2)CC1)c1cccc(I)c1 | 49% | 68% | 51.7% | 39% | 64% | 58% | 57% | 73% (active) | 81% (active) | 84% (active) | 88% (active) | 82.2% (active) | 62% | 65% | 70% (active) | 73% (active) | 59% | 67.5% |
| CC(Br)C(=O)c1ccc(OCc2ccccc2)cc1 (configuration not stated) | 15% | 84% (active) | 90.7% (active) | 14% | 99% (active) | 94.2% (active) | 8% | 75% (active) | 89.9% (active) | 22% | 78% (active) | 92.3% (active) | 6% | 99% (active) | 90% (active) | 13% | 94% (active) | 77.9% (active) |
| CCCNC(=O)C(=O)NNc1ccccc1 | 7% | 64% | 66.8% | 6% | 62% | 59.1% | 10% | 55% | 57% | 11% | 79% (active) | 73.5% (active) | -2% | 95% (active) | 70.7% (active) | 14% | 95% (active) | 90.1% (active) |
| CCC(C)SSc1ccccc1C(=O)Nc1ccc(Cl)cc1 (configuration not stated) | 3% | 52% | 79.5% (active) | 14% | 93% (active) | 93.9% (active) | -12% | 83% (active) | 91.7% (active) | -5% | 85% (active) | 74.1% (active) | -2% | 93% (active) | 91.3% (active) | 7% | 91% (active) | 87.7% (active) |
| CC(=O)OCC1OC(Sc2ccc3ccccc3c2)C(OC(C)=O)C(OC(C)=O)C1OC(C)=O (configuration not stated) | 2% | -7% | 23.9% | 3% | 2% | 12.8% | 2% | 1% | 2.7% | 1% | -15% | 52.4% | 4% | 7% | 70.2% (active) | 0% | -2% | 22% |
| O=c1[nH]c2ccccc2c2oc3ccccc3c12 | -14% | 83% (active) | 63.5% | -10% | 71% (active) | 51.5% | -4% | 69% | 64.5% | 18% | 32% | 25.4% | -10% | 88% (active) | 46.5% | -18% | 94% (active) | 68.3% |
| CCCCN(CCCC)/N=C\C1=C2NC(=O)/C(C)=C\C=C/C(OC)C(OC(N)=O)/C(C)=C/C(C)C(O)C(OC)CC(C)CC(=C(OC)C1=O)C2=O (configuration not stated) | 2% | 81% (active) | 54.4% | -2% | 87% (active) | 48.4% | -4% | 89% (active) | 47.9% | -8% | 78% (active) | 47.6% | -3% | 32% | 44% | -2% | 80% (active) | 60.5% |
| C/C(=C/C(=O)N1c2ccccc2CC1c1c[nH]c2ccccc12)C(=O)O (configuration not stated) | -1% | 39% | 62.1% | -8% | 5% | -2.65% | -3% | 33% | 46.9% | -79% | 8% | -0.65% | -4% | 20% | 17.1% | -2% | 15% | 40.9% |
| COc1cccc2c1C(=O)c1c(O)c3c(c(O)c1C2=O)CC(O)(C(=O)CO)CC3OC1CC(N)C(O)C(C)O1.[Cl][Pt+2][Cl].[NH2-].[NH2-] (configuration not stated) | 12% | 85% (active) | 74.5% (active) | 9% | 47% | 49.5% | 11% | 83% (active) | 78% (active) | 8% | 87% (active) | 43.5% | 0% | 56% | 34.5% | 29% | 94% (active) | 88.7% (active) |
